Test results taken from PubChem BioAssay (Tox21).
Results filed as inconclusive are left out. Calls of active or inactive are those of the source. Unless noted, the call rests on the fitted dose curve; in most records, active means well fitted curve in the direction sought with a large enough effect in the repeat runs; inconclusive means weak or mixed curves; inactive means no such curve, though single readings can be large; an effect the other way counts as inactive or inconclusive.

How the values were obtained:
[1] = qHTS assay to identify small molecule agonists of the estrogen receptor alpha (ER-alpha) signaling pathway in the presence of an antagonist - cell viability counter screen (AID 1259386);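 further: cells exposed to compounds for 22 h at 37 °C before the viability read; nearly all actives have a fitted effect of over 30% in size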; further: potency means the concentration at half of the fitted maximal effect; on activity change, negative = cytotoxicity: series mostly up to about 92 µM
In short: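 Viability counter screen using VM7Luc4E2 (full-length ER-alpha, four ERE-luciferase). The cells were treated with compounds alongside ICI-182,780 10.0nM for 22hr, and live-cell protease fluorescence was quantified with CellTiter-Fluor.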

[2] = target: Progesterone receptor (Homo sapiens) (UniProt P06401); assay: qHTS assay to identify small molecule agonists of the progesterone receptor (PR) signaling pathway (AID 1346784; calls by dose curve; further: nearly all actives have a fitted effect of over 30% in size; further: potency means the concentration at half of the fitted maximal effect)
In short: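 PR-UAS-bla HEK 293T cells carrying a UAS-driven beta-lactamase reporter were seeded in medium with 2% charcoal-stripped FBS, preincubated 6 hr at 37C, then exposed to compounds in DMSO for 16 hr; agonism was read by LiveBLAzer B/G FRET fluorescence.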

[3] = target: Progesterone receptor (Homo sapiens) (UniProt P06401); assay: qHTS assay to identify small molecule antagonists of the progesterone receptor (PR) signaling pathway (AID 1346795; active means well fitted inhibition curve with a large enough effect in the signal ratio in the repeat runs, not every such curve was filed as active; the % refers to the signal ratio)
In short: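 PR-UAS-bla HEK293T cells carrying a UAS-driven beta-lactamase reporter were plated in medium with 2% charcoal-stripped FBS and rested 6 hr at 37C. Compounds were added with 1 nM R5020 (final) for 16 hr, then FRET substrate loaded 2 hr at room temperature.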

[4] = qHTS assay to identify small molecule antagonists of the progesterone receptor (PR) signaling pathway - cell viability counter screen (AID 1346798); further: series mostly up to about 92 µM; nearly all actives have a fitted effect of over 50% in size
In short: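 PR-UAS-bla HEK293T cells in medium with 2% charcoal-stripped FBS were treated with compounds plus R5020 for 16 hr at 37C. Cell viability was then read by CellTiter-Glo luminescence after 30 min at room temperature in the same wells.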

[5] = qHTS assay to identify small molecule agonists of the progesterone receptor (PR) signaling pathway - cell viability counter screen (AID 1346799; calls by dose curve; further: nearly all actives have a fitted effect of over 45% in size)
In short: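 PR-UAS-bla HEK293T cells, 3,000 per well in medium with 2% charcoal-stripped FBS, were preincubated 6 hr at 37C, then exposed to compounds for 16 hr; viability was read as CellTiter-Glo luminescence after 30 min at room temperature.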

[6] = qHTS assay to identify small molecule agonists of the TGF-beta/Smad signaling pathway - cell viability counter screen (AID 1346829); further: top concentration of the series differs between compounds; nearly all actives have a fitted effect of over 45% in size
In short: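 HEK 293T SBE-bla line, 5 hr compound exposure at 37 C, multiplexed CellTiter-Glo viability read by luminescence.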

[7] = qHTS assay to identify small molecule agonists of the TGF-beta/Smad signaling pathway (AID 1346859; active means well fitted activation curve with a large enough effect in the signal ratio in the repeat runs, not every such curve was filed as active; the % refers to the signal ratio; further: series mostly up to about 77 µM)
In short: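 HEK 293T cells stably carrying a beta-lactamase reporter driven by the Smad binding element were seeded overnight, exposed to DMSO-dissolved compounds for 5 hr at 37 C, 5% CO2, then loaded with FRET substrate for 2 hr at room temperature.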

[8] = target: Thyrotropin-releasing hormone receptor (Homo sapiens) (UniProt P34981); assay: qHTS assay to identify small molecule antagonists of the thyrotropin-releasing hormone receptor (TRHR) signaling pathway (AID 1346877; active means well fitted inhibition curve with a large enough effect in the repeat runs, not every such curve was filed as active; further: series mostly up to about 51 µM)
In short: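 Following an 18 h incubation at 37 °C and a 2 h calcium dye load, TRHR-HEK293 cells were exposed to compound (5 min, room temperature) and challenged with TRH, 1 nM final.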

[9] = target: Thyrotropin-releasing hormone receptor (Homo sapiens) (UniProt P34981); assay: qHTS assay to identify small molecule agonists of the thyrotropin-releasing hormone receptor (TRHR) signaling pathway (AID 1346891; calls by dose curve; further: series mostly up to about 58 µM)
In short: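 TRHR-expressing HEK293 cells were plated 18 h at 37 °C/5% CO2, loaded with calcium dye 2 h at 37 °C, then given compound in DMSO; fluorescence was read kinetically for 3 min at 1 s intervals.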

[10] = qHTS assay to identify small molecule antagonists of the TGF-beta/Smad signaling pathway - cell viability counter screen (AID 1346824); further: nearly all actives have a fitted effect of over 50% in size
In short: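 SBE-bla HEK 293T cells were plated overnight at 37 C, then given compounds in DMSO plus TGF-beta1 (added as 0.25 ng/mL solution) for 5 hr. After the bla read, CellTiter-Glo was added to the same wells and luminescence read after 30 min at room temperature.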
On the % scale 0 is the no-effect control and ±100 the full control effect.

Thyrotropin-releasing hormone receptor (Homo sapiens), sequence (P34981 whole entry, looked up): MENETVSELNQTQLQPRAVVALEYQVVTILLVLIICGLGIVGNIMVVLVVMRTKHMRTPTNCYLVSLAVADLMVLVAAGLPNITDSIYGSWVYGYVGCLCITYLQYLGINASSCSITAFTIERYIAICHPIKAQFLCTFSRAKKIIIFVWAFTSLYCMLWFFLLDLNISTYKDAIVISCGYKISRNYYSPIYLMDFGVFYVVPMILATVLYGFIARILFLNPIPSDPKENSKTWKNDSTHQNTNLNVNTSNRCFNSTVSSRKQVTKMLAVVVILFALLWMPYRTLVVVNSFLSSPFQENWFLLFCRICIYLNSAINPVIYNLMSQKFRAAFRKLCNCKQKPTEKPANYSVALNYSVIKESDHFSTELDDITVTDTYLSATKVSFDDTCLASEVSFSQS
Progesterone receptor (Homo sapiens), sequence (P06401 whole entry, looked up): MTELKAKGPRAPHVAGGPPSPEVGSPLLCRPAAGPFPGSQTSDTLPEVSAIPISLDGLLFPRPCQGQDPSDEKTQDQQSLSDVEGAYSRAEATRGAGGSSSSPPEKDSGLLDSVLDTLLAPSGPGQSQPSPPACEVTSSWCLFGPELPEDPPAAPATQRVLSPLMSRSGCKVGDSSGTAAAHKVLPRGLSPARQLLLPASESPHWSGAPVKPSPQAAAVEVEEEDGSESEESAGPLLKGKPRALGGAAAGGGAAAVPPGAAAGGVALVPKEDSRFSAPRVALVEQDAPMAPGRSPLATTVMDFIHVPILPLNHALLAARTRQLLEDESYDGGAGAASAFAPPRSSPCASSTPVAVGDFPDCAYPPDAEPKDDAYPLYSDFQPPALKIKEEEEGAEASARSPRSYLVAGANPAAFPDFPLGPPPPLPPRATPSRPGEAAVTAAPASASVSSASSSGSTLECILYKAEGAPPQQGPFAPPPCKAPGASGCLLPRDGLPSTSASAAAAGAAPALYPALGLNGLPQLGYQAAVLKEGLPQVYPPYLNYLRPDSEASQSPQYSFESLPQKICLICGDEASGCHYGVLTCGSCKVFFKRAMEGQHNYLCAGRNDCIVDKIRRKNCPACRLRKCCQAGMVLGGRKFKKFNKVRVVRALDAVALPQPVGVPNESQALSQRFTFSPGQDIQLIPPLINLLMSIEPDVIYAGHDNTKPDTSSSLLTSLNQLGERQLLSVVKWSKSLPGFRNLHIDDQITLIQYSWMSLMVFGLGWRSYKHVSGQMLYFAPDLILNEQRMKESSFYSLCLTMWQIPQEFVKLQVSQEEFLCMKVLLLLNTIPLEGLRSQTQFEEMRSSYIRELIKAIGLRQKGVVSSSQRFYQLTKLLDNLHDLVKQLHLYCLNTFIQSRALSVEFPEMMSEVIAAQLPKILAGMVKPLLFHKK

Cc1nc2ccc(CN(C)c3ccc(C(=O)N[C@@H](CCC(=O)O)C(=O)O)s3)cc2c(=O)[nH]1
inactive: Potency [1] | Potency [2] | Potency [3] | Potency [4] | Potency [5] | outcome [6] | outcome [7] | outcome [8] | Potency [9]

O=C1c2ccccc2C(=O)c2cc(O)ccc21
inactive: Potency [2] | Potency [3] | outcome [6] | outcome [7]
active: Potency [1] 27.3 µM

COc1cc2c(cc1OC)-c1cc3ccc(OC)c(OC)c3c[n+]1CC2
inactive: Potency [2] | Potency [3] | Potency [5] | outcome [10] | outcome [6] | outcome [8] | Potency [9]
active: Potency [1] 61.7 µM

C[C@H]1C[C@H]2[C@@H]3CCC4=CC(=O)C=C[C@]4(C)[C@H]3C(=O)C[C@]2(C)[C@@]1(O)C(=O)CO
inactive: Potency [1] | Potency [2] | Potency [3] | Potency [4] | outcome [10] | outcome [6] | outcome [7] | outcome [8] | Potency [9]

[Ca+2]
inactive: Potency [1] | Potency [2] | Potency [3] | Potency [4] | outcome [6] | outcome [7]

Cc1ccc(C(=O)Nc2ccc(S(=O)(=O)O)c3cc(S(=O)(=O)O)cc(S(=O)(=O)O)c23)cc1NC(=O)c1cccc(NC(=O)Nc2cccc(C(=O)Nc3cc(C(=O)Nc4ccc(S(=O)(=O)O)c5cc(S(=O)(=O)O)cc(S(=O)(=O)O)c45)ccc3C)c2)c1
inactive: Potency [1] | Potency [2] | Potency [3] | Potency [4] | outcome [10] | outcome [6] | outcome [7] | outcome [8] | Potency [9]

CCCCN1C=CN(C)C1
inactive: activity change, negative = cytotoxicity [1] 0.508% [at 19 µM] | activity change, negative = inhibition [3] 3.82% [at 18.9 µM] | activity change, negative = cytotoxicity [4] -2.54% [at 18.9 µM] | viability change, negative = cytotoxic [10] -11.6% [at 15.8 µM] | activity change, negative = cytotoxicity [6] -1.56% [at 15.8 µM] | activation [7] 4.63% [at 15.8 µM]
active: Potency [2] 2.46 µM

CC1=CC(=O)[C@H]2C[C@@H]1C2(C)C
inactive: Potency [1] | Potency [2] | Potency [3] | Potency [4] | Potency [5] | outcome [6] | outcome [7] | outcome [8] | Potency [9]

CN1CCN(c2cc3c(nn2)Oc2ccccc2N3C)CC1
inactive: activation [2] 0.134% [at 19 µM] | activity change, negative = inhibition [3] 15.6% [at 18.9 µM] | activity change, negative = cytotoxicity [4] -18% [at 18.9 µM] | activity change, negative = cytotoxicity [5] -4.66% [at 19 µM] | viability change, negative = cytotoxic [10] 1.43% [at 15.8 µM] | activity change, negative = cytotoxicity [6] 19.9% [at 15.8 µM] | activation [7] 3.68% [at 15.8 µM]

CC(=O)OCC(=O)[C@@]1(O)[C@H](C)C[C@H]2[C@@H]3CCC4=CC(=O)C=C[C@]4(C)[C@@]3(F)[C@@H](O)C[C@@]21C
inactive: Potency [1] | Potency [4] | outcome [10] | outcome [6] | outcome [7] | outcome [8] | Potency [9]

Cc1ccnc(NS(=O)(=O)c2ccc(N)cc2)n1
inactive: Potency [2] | Potency [3] | Potency [4] | Potency [5] | outcome [10] | outcome [6] | outcome [7]

Nc1ccn([C@@H]2O[C@H](CO)[C@@H](O)C2(F)F)c(=O)n1
inactive: Potency [1] | Potency [3] | Potency [4] | Potency [5] | outcome [10] | outcome [6] | outcome [7]

CCCCCCCCCCCCCCC(=O)O
inactive: Potency [1] | Potency [4] | Potency [5] | outcome [6] | outcome [7] | outcome [8] | Potency [9]

CC1CCC(CO)CC1 (configuration not stated)
inactive: Potency [1] | Potency [2] | Potency [4] | Potency [5] | outcome [10] | outcome [6] | outcome [7] | outcome [8] | Potency [9]

CCOc1c(N2CCOCC2)cnn(C)c1=O
inactive: Potency [1] | Potency [2] | Potency [4] | Potency [5] | outcome [10] | outcome [6] | outcome [7] | outcome [8] | Potency [9]

CCNS(=O)(=O)c1ccc(C)cc1
inactive: Potency [1] | Potency [2] | Potency [4] | Potency [5] | outcome [10] | outcome [6] | outcome [7] | outcome [8] | Potency [9]

O=C(O)Cc1csc(-c2ccc(Cl)cc2)n1
inactive: Potency [1] | Potency [4] | Potency [5] | outcome [6] | outcome [8] | Potency [9]

CC(C)(C)OC(=O)c1cccc(N)c1
inactive: Potency [1] | Potency [4] | Potency [5] | outcome [6] | outcome [7] | outcome [8] | Potency [9]

Clc1cc(Cl)c(Cl)nc1Cl
inactive: Potency [1] | Potency [2] | Potency [4] | Potency [5] | outcome [6] | outcome [7] | outcome [8] | Potency [9]

CC(COc1ccccc1)NN (configuration not stated)
inactive: Potency [2] | Potency [3] | Potency [4] | Potency [5] | outcome [10] | outcome [6] | outcome [7]

NC(N)=NCCN1CCCCCCC1
inactive: activation [2] -1.69% [at 0.349 µM] | activity change, negative = inhibition [3] 0.475% [at 0.348 µM] | activity change, negative = cytotoxicity [4] -0.514% [at 0.348 µM] | activity change, negative = cytotoxicity [5] 0.507% [at 0.349 µM] | viability change, negative = cytotoxic [10] 2.08% [at 0.29 µM] | activity change, negative = cytotoxicity [6] -17.1% [at 0.29 µM] | activation [7] 0.678% [at 0.29 µM]

CN(C)[C@@H]1C(=O)C(C(=O)NCN2CCCC2)=C(O)[C@@]2(O)C(=O)C3=C(O)c4c(O)cccc4[C@@](C)(O)C3C[C@@H]12 (some centres not stated)
inactive: Potency [2] | Potency [3] | Potency [4] | Potency [5] | outcome [10] | outcome [6] | outcome [7] | outcome [8] | Potency [9]

CC1OC1C1CCC2(C)OC2C1 (configuration not stated)
inactive: Potency [1] | Potency [2] | Potency [4] | Potency [5] | outcome [6] | outcome [7] | outcome [8] | Potency [9]

C1CCC2=NCCCN2CC1
inactive: Potency [2] | Potency [3] | Potency [4] | Potency [5] | outcome [10] | outcome [6] | outcome [7]

COc1cccc(OC)c1C(=O)N[C@@H]1C(=O)N2[C@@H]1SC(C)(C)[C@@H]2C(=O)O
inactive: Potency [1] | Potency [2] | Potency [5] | outcome [10] | outcome [6] | outcome [7]

O=C1NC(=O)C2CC=CCC12 (configuration not stated)
inactive: Potency [1] | Potency [2] | Potency [5] | outcome [7] | outcome [8] | Potency [9]

CCOc1ccc2nc(S(N)(=O)=O)sc2c1
inactive: Potency [1] | Potency [2] | Potency [4] | Potency [5] | outcome [10] | outcome [6] | outcome [7] | outcome [8] | Potency [9]

CC(=O)c1ccccc1[N+](=O)[O-]
inactive: Potency [1] | Potency [2] | Potency [4] | Potency [5] | outcome [6] | outcome [7] | outcome [8] | Potency [9]
